In assay [1] the test system is Plasmodium falciparum Sir2 (PF13_0152, Sir2A). The assay is described as follows: Plasmodium falciparum Sir2A binding compounds – biochemical, small-molecule microarray, 635 nm fluorescence, primary screen (AID 1098).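 Further: score merges spot fluorescence intensity with its signal-to-noise ratio.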 The following applies: fluorescence 635 nm, higher = more signal.
The nature of assay [2]: probe aDKK1 binding to arrayed compounds – biochemical, biotinylated probe, 635/667 nm fluorescence, primary screen (AID 1099).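 Further: score merges 667nm spot fluorescence with signal to noise across triplicate slides.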 The following applies: small-molecule microarray, higher = more signal.
Assay [3] can be described thus: probe aCHRDL2 binding to arrayed compounds – biochemical, biotinylated probe, 635/667 nm fluorescence, primary screen (AID 1100). The following applies: small-molecule microarray, higher = more signal.
A short description of assay [4]: change in splice reporter luminescence, either direction, cell-based, HEK293, spliceosome inhibition project, primary screen (AID 1101).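 Further: HEK293 cells carrying a splicing-competent luciferase reporter gene; test concentration not given here.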 The following applies: HEK293 splicing luciferase reporter, 24 h, higher = more signal, called active from +8 up or from −8 down. (In a reporter assay the amount or activity of a reporter protein is the signal.)
The target of assay [5] is Fibroblast growth factor 10 (Homo sapiens) (UniProt O15520). The assay is described as follows: compounds binding fibroblast growth factor 10 – biochemical, small-molecule microarray, 635 nm fluorescence, primary screen (AID 1102). The following applies: FGF10 binding, fluorescence 635 nm, higher = more signal.
Sequence of Fibroblast growth factor 10 (Homo sapiens) (O15520 whole entry, looked up): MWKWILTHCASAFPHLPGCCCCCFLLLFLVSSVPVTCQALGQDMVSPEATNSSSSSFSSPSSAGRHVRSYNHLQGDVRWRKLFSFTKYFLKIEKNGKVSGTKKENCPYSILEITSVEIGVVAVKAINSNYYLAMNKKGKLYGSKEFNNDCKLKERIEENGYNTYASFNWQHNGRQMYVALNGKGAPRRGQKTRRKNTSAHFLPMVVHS
Assay [6] concerns glycogen synthase kinase-3 (GSK3A per assay name; protocol says GSK3B). The assay can be described thus: compounds binding glycogen synthase kinase-3 – biochemical, small-molecule microarray, 635 nm fluorescence, GSK3A, primary screen (AID 1103). Further: the record names both GSK3A and GSK3B. As to conditions: fluorescence 635 nm, higher = more signal.
Assay [7] addresses Epidermal growth factor receptor (Homo sapiens) (UniProt P00533). The assay can be described thus: compounds binding epidermal growth factor receptor – biochemical, small-molecule microarray, 635 nm fluorescence, primary screen (AID 1104).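 Further: score merges 667 nm emission intensity with spot signal to noise over triplicate slides.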 As to conditions: EGFR binding, higher = more signal.
In assay [8] the target is Follistatin-related protein 3 (Homo sapiens) (UniProt O95633). The assay is described as follows: compounds binding follistatin-related protein 3 – biochemical, small-molecule microarray, 635 nm fluorescence, primary screen (AID 1105).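 Further: score merges emission near 667 nm and signal to noise per printed spot across three slides.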 As to conditions: FSTL3 binding, higher = more signal.
Sequence of Follistatin-related protein 3 (Homo sapiens) (O95633 whole entry, looked up): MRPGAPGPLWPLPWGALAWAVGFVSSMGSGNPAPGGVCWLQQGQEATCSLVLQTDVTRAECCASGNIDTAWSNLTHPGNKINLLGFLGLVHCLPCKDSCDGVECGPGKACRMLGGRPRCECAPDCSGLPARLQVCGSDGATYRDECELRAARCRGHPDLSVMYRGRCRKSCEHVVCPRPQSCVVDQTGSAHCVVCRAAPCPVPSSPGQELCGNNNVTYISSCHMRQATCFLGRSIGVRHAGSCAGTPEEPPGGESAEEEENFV
The target of assay [9] is Dickkopf-related protein 1 (Homo sapiens) (UniProt O94907). The assay is described as follows: small molecules binding DKK1 protein – biochemical, small-molecule microarray, 635 nm fluorescence scan, primary screen (AID 1106).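 Further: score merges emission near 667 nm with signal to noise over three replicate slides.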 The following applies: higher = more signal.
Sequence of Dickkopf-related protein 1 (Homo sapiens) (O94907 whole entry, looked up): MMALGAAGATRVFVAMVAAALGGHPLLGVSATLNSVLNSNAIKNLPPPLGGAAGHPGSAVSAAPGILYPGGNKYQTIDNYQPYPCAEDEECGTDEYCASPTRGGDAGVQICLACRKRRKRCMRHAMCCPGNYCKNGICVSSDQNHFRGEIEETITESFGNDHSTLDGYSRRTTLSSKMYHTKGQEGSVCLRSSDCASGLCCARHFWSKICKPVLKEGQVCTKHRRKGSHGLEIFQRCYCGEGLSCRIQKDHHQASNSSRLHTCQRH
Assay [10] concerns Inhibin beta A chain (activin A). The assay can be described thus: small molecules binding activin A – biochemical, small-molecule microarray, 635 nm fluorescence scan, primary screen (AID 1107).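 Further: mouse activin A protein probed at 4.33 µg/mL on printed slides; score merges bound-protein fluorescence near 667 nm with spot signal-to-noise.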 As to conditions: INHBA, higher = more signal.
In assay [11] the test system is Human papillomavirus type 1a protein E7 (residues 44-93). The assay can be described thus: small molecules binding HPV E7 44-93 – biochemical, small-molecule microarray, residues 44-93, 635 nm fluorescence, primary screen (AID 1108).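 Further: E7 fragment applied at 1 µg/mL in TBST for 1 h at 4 C; score combines spot fluorescence with its signal to noise ratio.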 As to conditions: fluorescence 635 nm, higher = more signal.
Assay [12] in a line: hepatitis C replication reporter changes, two-sided – Huh7 cells, luciferase reporter, HCV replication inhibitor project, primary screen (AID 1109).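 Further: huh7 hepatoma cells harbouring a luciferase neomycin HCV replicon reporter; luciferase luminescence as measure of HCV replicon replication; test concentration not given here.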 The following applies: Huh7 HCV replicon luciferase reporter, 48 h; higher = more signal.
Assay [13] has as its target Left-right determination factor 2 (Homo sapiens) (UniProt O00292). The assay can be described thus: small molecules binding LEFTY2 protein – biochemical, small-molecule microarray, 635 nm fluorescence scan, primary screen (AID 1110). As to conditions: higher = more signal.
Assay [14] addresses Calmodulin-1 (Homo sapiens) (UniProt P0DP23). The assay is described as follows: small molecules binding calmodulin-1 with EGTA – biochemical, small-molecule microarray, Cy5-labelled CALM1, profiling panel (AID 1111).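 Further: labelled calmodulin applied in Tris saline Tween buffer holding calcium plus EGTA and DTT.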 The following applies: Cy5-CALM1 binding fluorescence, higher = more signal.
Assay [15] shares this target. The assay can be described thus: small molecules binding Ca-loaded calmodulin-1 – biochemical, small-molecule microarray, Cy5-labelled CALM1, plus calcium, artefact control for SMM control-protein annotation, profiling panel (AID 1112).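 Further: score merges spot fluorescence with signal to noise from triplicate slides.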 As to conditions: Cy5-CALM1 binding fluorescence, higher = more signal.
A short description of assay [16]: probe aWnt5a binding to arrayed compounds – biochemical, biotinylated probe, 635/667 nm fluorescence, primary screen (AID 1113).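 Further: score merges 667 nm fluorescence intensity with signal-to-noise per printed feature.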 As to conditions: small-molecule microarray, higher = more signal.
A short description of assay [17]: probe aShh binding to arrayed compounds – biochemical, biotinylated probe, 635/667 nm fluorescence, primary screen (AID 1114).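 Further: probe is biotin-labelled aShh protein from a stem cell growth factor screen; measures binding of labelled protein to compounds printed on the slide; score merges feature fluorescence at 667 nm with signal-to-noise.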 The following applies: small-molecule microarray, higher = more signal.
Assay [18] in a line: probe aNog binding to arrayed compounds – biochemical, biotinylated probe, 635/667 nm fluorescence, primary screen (AID 1115).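 Further: probe is biotinylated aNog protein used at 0.15 µg/mL for 1 h at 4 C; z-score combines 667 nm fluorescence of each spot with its signal to noise.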 The following applies: small-molecule microarray, higher = more signal.
Assay [19] concerns the target Torsin-1A-interacting protein 1 (Homo sapiens) (UniProt Q5JTV8). The assay is described as follows: compound microarray binding of lysate hLAP1 – cell lysate, small-molecule microarray, COS7 lysate, 635/667 nm fluorescence, primary screen (AID 1116). As to conditions: 635 nm fluorescence, higher = more signal.
The target in assay [20] is Alpha-bungarotoxin (Bungarus multicinctus) (UniProt P60615). The assay is described as follows: compounds binding labelled alpha-BTX control protein – biochemical, small-molecule microarray, Alexa647 label, 635/667 nm fluorescence, artefact control for SMM control protein annotation, profiling panel (AID 1117). As to conditions: alpha-BTX-A647 binding fluorescence, higher = more signal.
Sequence of Alpha-bungarotoxin (Bungarus multicinctus) (P60615 whole entry, looked up): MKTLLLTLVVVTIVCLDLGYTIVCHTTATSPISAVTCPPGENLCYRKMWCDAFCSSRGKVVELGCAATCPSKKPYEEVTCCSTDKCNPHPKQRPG

This passage reports composite z-score and z-score results from PubChem BioAssay.

Structures are written as SMILES. Active and inactive are the calls of the source.

Sequence of Torsin-1A-interacting protein 1 (Homo sapiens) (Q5JTV8 whole entry, looked up): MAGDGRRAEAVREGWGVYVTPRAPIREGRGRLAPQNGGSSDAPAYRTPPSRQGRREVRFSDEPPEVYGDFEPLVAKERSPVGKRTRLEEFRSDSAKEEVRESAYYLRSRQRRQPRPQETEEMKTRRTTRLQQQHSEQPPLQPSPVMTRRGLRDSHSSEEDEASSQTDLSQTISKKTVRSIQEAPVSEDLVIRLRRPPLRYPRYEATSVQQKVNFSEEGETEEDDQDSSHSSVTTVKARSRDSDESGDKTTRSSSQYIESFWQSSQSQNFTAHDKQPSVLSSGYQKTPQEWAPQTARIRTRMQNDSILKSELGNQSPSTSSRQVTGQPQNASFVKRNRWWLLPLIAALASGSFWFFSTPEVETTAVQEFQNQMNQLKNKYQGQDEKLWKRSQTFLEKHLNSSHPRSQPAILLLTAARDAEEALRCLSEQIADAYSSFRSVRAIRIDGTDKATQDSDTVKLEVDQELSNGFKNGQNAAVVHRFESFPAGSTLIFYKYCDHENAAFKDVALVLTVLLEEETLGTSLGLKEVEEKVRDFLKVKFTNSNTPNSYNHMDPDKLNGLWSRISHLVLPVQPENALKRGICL
Sequence of Epidermal growth factor receptor (Homo sapiens) (P00533 whole entry, looked up): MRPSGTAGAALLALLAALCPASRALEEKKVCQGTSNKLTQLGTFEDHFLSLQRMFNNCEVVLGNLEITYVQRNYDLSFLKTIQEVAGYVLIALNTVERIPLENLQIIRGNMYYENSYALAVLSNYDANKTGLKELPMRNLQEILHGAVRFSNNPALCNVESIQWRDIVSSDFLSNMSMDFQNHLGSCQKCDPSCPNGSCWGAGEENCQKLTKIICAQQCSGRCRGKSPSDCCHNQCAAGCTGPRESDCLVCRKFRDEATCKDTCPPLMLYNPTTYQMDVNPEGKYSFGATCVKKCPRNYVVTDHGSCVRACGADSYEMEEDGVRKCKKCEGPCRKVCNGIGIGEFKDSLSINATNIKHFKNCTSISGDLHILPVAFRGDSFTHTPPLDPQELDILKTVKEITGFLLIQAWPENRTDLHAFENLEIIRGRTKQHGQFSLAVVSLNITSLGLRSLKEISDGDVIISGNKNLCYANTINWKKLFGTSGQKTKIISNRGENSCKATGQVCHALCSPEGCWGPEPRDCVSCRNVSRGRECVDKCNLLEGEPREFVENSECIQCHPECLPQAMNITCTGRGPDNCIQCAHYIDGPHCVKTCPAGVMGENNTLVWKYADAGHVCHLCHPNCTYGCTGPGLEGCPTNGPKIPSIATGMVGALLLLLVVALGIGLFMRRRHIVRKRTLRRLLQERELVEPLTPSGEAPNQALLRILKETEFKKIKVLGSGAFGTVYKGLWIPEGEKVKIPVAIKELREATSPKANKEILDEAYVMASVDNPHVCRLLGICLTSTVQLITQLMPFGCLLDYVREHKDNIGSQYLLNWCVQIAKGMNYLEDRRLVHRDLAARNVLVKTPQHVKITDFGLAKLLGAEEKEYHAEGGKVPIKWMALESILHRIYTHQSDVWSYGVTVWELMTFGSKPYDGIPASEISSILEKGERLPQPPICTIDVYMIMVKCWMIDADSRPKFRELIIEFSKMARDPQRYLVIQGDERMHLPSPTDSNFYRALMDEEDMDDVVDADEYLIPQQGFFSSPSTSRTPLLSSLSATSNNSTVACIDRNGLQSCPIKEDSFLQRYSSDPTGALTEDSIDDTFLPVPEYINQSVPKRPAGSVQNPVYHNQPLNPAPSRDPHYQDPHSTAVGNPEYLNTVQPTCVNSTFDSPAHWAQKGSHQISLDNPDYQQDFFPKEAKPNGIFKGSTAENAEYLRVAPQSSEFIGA
Sequence of Left-right determination factor 2 (Homo sapiens) (O00292 whole entry, looked up): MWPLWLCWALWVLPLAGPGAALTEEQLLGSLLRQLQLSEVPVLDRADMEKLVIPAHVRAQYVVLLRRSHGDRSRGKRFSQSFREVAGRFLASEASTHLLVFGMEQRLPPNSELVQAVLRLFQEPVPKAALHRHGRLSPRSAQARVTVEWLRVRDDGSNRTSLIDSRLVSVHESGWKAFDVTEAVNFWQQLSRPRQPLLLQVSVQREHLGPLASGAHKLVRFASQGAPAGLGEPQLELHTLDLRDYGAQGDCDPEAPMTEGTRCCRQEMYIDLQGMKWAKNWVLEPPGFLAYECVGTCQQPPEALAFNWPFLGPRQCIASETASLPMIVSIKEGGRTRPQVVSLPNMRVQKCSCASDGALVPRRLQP

Take `CN1C(=O)C2C=CC(C(O)C(c3ccccc3)c3ccccc3)N(Nc3ccccc3)C2C1=O` (stereo not given): the composite z-score in assay [1] stood at 0.929; in assay [2] it was 0.724; in assay [3] it was 0.883; in [5] it was 1.11; in assay [6], 1.32; in [7], 0.247. Further, the composite z-score in [8] is 1.07; in assay [9] it was -0.138; in assay [10] it was 0.596; in assay [11], 1.42; in [13] it was -0.0076; in assay [14] it was 1.29. Further, the composite z-score in assay [15] came out at 0.567; in assay [16], 0.137; in assay [17], 0.216; in assay [18], 0.713; in assay [19], 0.597; in assay [20] it was 1.34. Besides, the z-score in assay [4] is 0.559 (inactive); in [12], -1.13.

Take `CC(C)C(=C=CC[C@H](O)c1ccccc1OCCO)CCO`: the composite z-score was 0.0112 in [1]; 0.292 in assay [2]; -0.0417 in [3]; 0.0544 in assay [5]; -0.144 in [6]; -0.585 in assay [7]. The composite z-score in assay [8] is -0.449; in assay [9] it was -0.679; in assay [10] it was 0.913; in assay [11], 1.31; in assay [13], -0.378; in [14], -0.274. The composite z-score in assay [15] was 0.0647; in assay [16], -0.0643; in assay [17], 0.0639; in assay [18] it was -0.0546; in assay [19], 1.02; in [20], 1.92. In addition, the results for the z-score in [4] and in assay [12] were 0.232 (inactive) and -1.32, respectively.

For the compound `[N-]=[N+]=NCc1ccccc1[C@@H]1OC(c2ccc(OCCCO)cc2)=N[C@]1(Cc1ccccc1N=[N+]=[N-])C(N)=O`, the composite z-score in [1] is 1.48; in assay [2], 0.367; in assay [3] it was 1.16; in assay [5], 1.38; in [6], 1.27; in assay [7], -0.0099. In addition, the composite z-score in assay [8] is 0.995; in assay [9], 0.259; in assay [10] it was 1.06; in [11] it was 1.43; in assay [13], -0.0808; in assay [14], 2.02. Also, the composite z-score in [15] is 1.11; in assay [16], -0.0478; in assay [17], 0.593; in assay [18], 1.49; in assay [19] it was 0.804; in assay [20] it was 2.66. For the same compound, the values for the z-score in assay [4] and in assay [12] were 0.352 (inactive) and -0.613, respectively.

`CCOC(=O)C=Cc1cccc(OC)c1O`: the composite z-score in assay [1] is -0.0095; in [2], -0.349; in [3], 0.165; in [5], -0.96; in [6], -0.073; in assay [7], -1.71. Moreover, the composite z-score was -0.631 in [8]; -1.77 in assay [9]; -0.4 in assay [10]; -0.0381 in [11]; -1.23 in assay [13]; 0.155 in assay [14]. For the same compound, the composite z-score is -0.551 in [15]; -0.122 in assay [16]; -0.212 in assay [17]; -0.344 in [18]; -0.0817 in [19]; 0.254 in assay [20]. Besides, the figures for the z-score in [4] and in [12] were -1.98 (inactive) and 1.61, respectively.

As to `CCN(CC)c1ccc(N2CC=CC34O[C@@H]5C=CCOC(=O)[C@@H]5[C@H]3C(=O)N(CCCCCO)[C@@H]4C2=O)cc1` (stereo not given in full), the composite z-score was 1.85 in [1]; -0.0647 in assay [2]; 0.682 in assay [3]; 0.126 in assay [5]; -0.453 in assay [6]; -1.53 in assay [7]. For the same compound, the composite z-score in assay [8] is -1.22; in assay [9], -0.413; in assay [10] it was 1.1; in assay [11], 0.221; in [13] it was -0.938; in assay [14], -0.385. Further, the composite z-score in [15] was -0.0559; in [16], 0.195; in assay [17], 0.147; in [18], 0.277; in assay [19], 0.975; in assay [20], -1.28. The z-score in assay [4] was 0.223 (inactive); in [12], -0.323.

With `[N-]=[N+]=NCc1ccccc1[C@H]1OC(c2ccc(OCCCO)cc2)=N[C@@]1(Cc1ccccc1)C(=O)NCC(O)CO` (stereo not given in full), the composite z-score in assay [1] is 1.27; in assay [2] it was 0.847; in assay [3] it was 1.21; in assay [5], 0.782; in assay [6], 1.27; in assay [7], -0.187. The composite z-score in [8] was -0.751; in assay [9] it was -0.651; in [10], 0.33; in assay [11], 1.13; in assay [13], -0.524; in assay [14], 1.52. Further, the composite z-score in assay [15] is 0.564; in [16] it was 0.507; in assay [17], 0.128; in [18], 1.9; in assay [19], 1.51; in assay [20], 0.131. In addition, the z-score in [4] is -0.807 (inactive); in assay [12], -1.38.

Regarding `CC(C)(C)OC(=O)CC[C@@]1(C(=O)NCC(O)CO)N=C(c2ccc(OCCCO)cc2)O[C@@H]1c1ccccc1` (stereo not given in full), the composite z-score in assay [1] is 0.317; in [2], 0.652; in [3] it was 0.811; in assay [5], 0.989; in assay [6] it was 0.0733; in [7], -1.19. For the same compound, the composite z-score was -0.583 in assay [8]; -0.693 in [9]; 0.203 in assay [10]; 1.36 in assay [11]; -0.452 in assay [13]; -0.0155 in [14]. The composite z-score was 0.924 in assay [15]; -0.0685 in assay [16]; 0.223 in assay [17]; 0.487 in assay [18]; 3.12 in assay [19]; 1.04 in assay [20]. For the same compound, the figures for the z-score in assay [4] and in assay [12] were -0.658 (inactive) and 0.821, respectively.

`C#C[C@H](O[Si](C#CCCCCCC)(C(C)C)C(C)C)c1ccccc1`: the composite z-score is -0.369 in [1]; -0.109 in assay [2]; -0.132 in assay [3]; -0.0831 in assay [5]; 0.173 in assay [6]; -0.33 in [7]. Also, the composite z-score is -0.215 in assay [8]; -0.169 in assay [9]; 0.168 in assay [10]; 0.228 in assay [11]; -0.234 in assay [13]; -0.302 in [14]. The composite z-score in [15] is -0.351; in assay [16], -0.131; in [17], -0.341; in assay [18], 0.167; in assay [19], -0.0173; in assay [20], 0.0612. The results for the z-score in assay [4] and in assay [12] were -0.22 (inactive) and 0.242, respectively.

As for `C=C(C(=O)CC[C@@H](OC(=O)c1cccnc1)c1ccc(OCCO)cc1)C(C)C`, the composite z-score in assay [1] was 0.603; in assay [2], -0.312; in [3], -0.188; in [5], 0.922; in [6], 0.154; in assay [7], -0.255. The composite z-score in [8] is 0.802; in assay [9] it was 0.906; in assay [10], 0.223; in assay [11] it was 0.16; in [13], 0.286; in assay [14], -0.277. In addition, the composite z-score was -1.85 in assay [15]; -0.0145 in assay [16]; -0.0035 in [17]; -0.0863 in assay [18]; 2.09 in assay [19]; 0.46 in assay [20]. The z-score in assay [4] is -0.255 (inactive); in assay [12] it was -4.49.
